Test results as given in PubChem BioAssay AID504757 (Sanford-Burnham Center for Chemical Genomics, 2011).
The other results are listed elsewhere or left out. Active and inactive are the calls of the source. Cut-off read from the data, not from the text of the source: active = inhibition above about 39%; inactive = the rest.

Target: Cysteine protease ATG4B (Homo sapiens) (UniProt Q9Y4P1)
Experiment: ATG4B protease inhibitors, retest, confirmation, biochemical, fluorescence, single concentration (AID 504757)
Settings: ATG4B protease fluorescent substrate cleavage assay; at 8.33 µM; hits give high values

Sequence of Cysteine protease ATG4B (Homo sapiens) (Q9Y4P1 whole entry, looked up): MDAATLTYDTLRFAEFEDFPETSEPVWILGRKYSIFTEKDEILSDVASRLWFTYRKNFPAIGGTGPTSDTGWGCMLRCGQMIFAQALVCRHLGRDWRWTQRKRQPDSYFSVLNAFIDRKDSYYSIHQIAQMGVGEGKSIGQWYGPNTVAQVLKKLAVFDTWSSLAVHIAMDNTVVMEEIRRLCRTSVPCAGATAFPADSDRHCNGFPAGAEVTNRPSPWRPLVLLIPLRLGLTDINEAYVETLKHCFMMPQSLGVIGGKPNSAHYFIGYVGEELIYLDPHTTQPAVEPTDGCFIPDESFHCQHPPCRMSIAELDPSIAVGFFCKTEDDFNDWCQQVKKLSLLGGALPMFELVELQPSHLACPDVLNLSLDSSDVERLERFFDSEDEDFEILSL

Row | SMILES | inhibition
1 | COc1ccc(/C=C2/SC(=O)N(CCCCCC(=O)Nc3ccccc3C(=O)O)C2=S)cc1 | 56.7% (active)
2 | CCc1ccc2c(c1)C(c1ccc([N+](=O)[O-])cc1)=NNC(c1ccccc1)=N2 | 51.2% (active)
3 | CN(C)Cc1ccc(F)cc1Sc1cc(Cl)ccc1Cl | 67.4% (active)
4 | Cc1ccc(-n2c(SCC(=O)N/N=C/C=C/c3ccccc3[N+](=O)[O-])nc3ccccc3c2=O)cc1 | 46.6% (active)
5 | COc1ccc(/C=C2\CCc3ccccc3C2=O)c(OC)c1OC | 90.7% (active)
6 | O=C(O)C(c1ccccc1)N1C(=O)/C(=C\c2ccc(-c3cccc(Cl)c3)o2)SC1=S (stereo unspecified) | 38.8% (active)
7 | O=C(O)CCn1cc(/C=C/C(=O)c2ccc(Cl)cc2)c(-c2cccc(Br)c2)n1 | 56.8% (active)
8 | COC(=O)N/N=C/c1cn(CCCOc2ccc(C)cc2)c2ccccc12 | 64.9% (active)
9 | CCCOc1ccc2c3c(c(=O)oc2c1OCCC)CCC3 | 60.3% (active)
10 | CCCC1=Nc2cc(C(=O)NCc3ccco3)ccc2Sc2ccccc21 | 54.3% (active)
11 | Clc1ccccc1CSc1nnc(-c2ccco2)c(-c2ccco2)n1 | 64.1% (active)
12 | Cc1ccc(CSc2nc(-c3ccccc3)c(C#N)c(=O)[nH]2)cc1 | 54.3% (active)
13 | O=C1Nc2cc(Cl)c(Cl)cc2N(O)N1c1cc(Cl)cc(Cl)c1 | 64.3% (active)
14 | CCOC(=O)C(C)Sc1nc2ccccc2c(=O)n1CC1CCCCC1 (stereo unspecified) | 54.5% (active)
15 | NC(=O)c1sc2nc3c(c(-c4ccccc4)c2c1N)CCC3 | 57.5% (active)
16 | OC(CNCc1ccc(Cl)c(Cl)c1)c1ccccc1 (stereo unspecified) | 73.9% (active)
17 | Cc1ccc(N=C2NC(=O)/C(=C/C=C/c3ccco3)S2)cc1C | 66.8% (active)
18 | CC(=O)Nc1ccc(C(=O)Nc2nc(-c3cc(C)n(Cc4ccccc4)c3C)cs2)cc1 | 62.7% (active)
19 | FC(F)(F)Oc1ccc(NC(=S)NCc2ccccc2)cc1 | 71.7% (active)
20 | CCOC(=O)c1c(-c2ccccc2)oc2cc(Br)c(O)c(C=O)c12 | 79% (active)
21 | Cc1ccc(-c2cc(C(=O)N3CCc4ccccc4C3)no2)cc1 | 66.7% (active)
